# Source: PubChem BioAssay AID628 (Vanderbilt High Throughput Screening Facility, 2007)
# Hit rate of the full screen: of about 64,000 compounds, about 2,200 (3.4%) were called active.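 The calls were made as follows: active = calcium fluorescence response, raw or row-and-column corrected B-score, differing from the plate sample mean either way at a set confidence level, mostly lower; inactive = the rest.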 Only a selection was taken, and actives are over-represented in it overall.
# Target: Muscarinic acetylcholine receptor M1 (Rattus norvegicus) (UniProt P08482)
# Assay: antagonists of rat M1 muscarinic receptor (AID 628)
# Settings: CHO-M1 cells, Fluo-4 calcium, ACh EC80 antagonist mode; at 10 µM; stronger effect = lower value
# Muscarinic acetylcholine receptor M1 (Rattus norvegicus), sequence (P08482 whole entry, looked up): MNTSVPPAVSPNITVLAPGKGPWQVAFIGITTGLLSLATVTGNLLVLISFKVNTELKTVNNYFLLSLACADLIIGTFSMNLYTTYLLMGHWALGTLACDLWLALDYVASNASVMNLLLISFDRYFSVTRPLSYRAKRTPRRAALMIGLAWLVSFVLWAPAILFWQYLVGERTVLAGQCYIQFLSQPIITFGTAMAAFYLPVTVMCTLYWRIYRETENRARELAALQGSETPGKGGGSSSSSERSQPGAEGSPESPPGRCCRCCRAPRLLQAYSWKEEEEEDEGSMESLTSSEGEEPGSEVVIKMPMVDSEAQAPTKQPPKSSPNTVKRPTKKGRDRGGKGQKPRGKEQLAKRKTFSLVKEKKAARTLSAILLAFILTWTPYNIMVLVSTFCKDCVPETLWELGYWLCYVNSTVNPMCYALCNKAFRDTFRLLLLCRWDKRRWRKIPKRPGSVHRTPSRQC
row,Compound,B-score
1,OC(COc1cccc2ccccc12)CN1CCN(c2ccccn2)CC1 (stereo not given),-0.255 (inactive)
2,Cn1nc(-c2ccc(Cl)cc2)c2cc(C(=O)NCc3ccco3)sc21,0.443 (inactive)
3,CCCCOCCCNC(=O)c1ccccc1OCC,0.466 (inactive)
4,O=c1/c(=C/c2ccc(CNS(=O)(=O)c3ccccc3)o2)sc2n1CCN=2,-1.07 (inactive)
5,Oc1ccc(Cl)cc1/C=N/c1nc2ccccc2[nH]1,0.265 (inactive)
6,C=CCNC(=O)C12CC3CC(C1)CC(C(=O)NCC=C)(C3)C2,0.561 (inactive)
7,COc1ccc(CSc2nc(N3CCOCC3)c3c(c2C#N)CC(C)(C)OC3)cc1,0.045 (inactive)
8,CCC1(C)Cc2c(sc3nc4n(c(=O)c23)CCCS4)CO1 (stereo not given),-1.1 (active)
9,O=S(=O)(O)c1nc2ccccc2n1Cc1ccc(Cl)cc1Cl,0.452 (inactive)
10,Cc1cc(C)n(-c2nc(SCC(=O)N3CCCC3)c3c4c(sc3n2)CCCC4)n1,-2.83 (active)
11,COc1ccc(CCNC(=O)CCCCn2c(=O)[nH]c3ccccc3c2=O)cc1OC,-0.359 (inactive)
12,CC(C)(CSc1nncn1/N=C/c1ccco1)NS(=O)(=O)c1ccc(Cl)cc1,-0.0125 (inactive)
13,Cc1ccc(S(=O)(=O)Nc2ccccc2CNc2c(C)n(C)n(-c3ccccc3)c2=O)cc1,0.193 (inactive)
14,CN(C)[C@@H]1C(=O)C(C(N)=O)=C(O)[C@@]2(O)C(=O)C3=C(O)c4c(O)ccc(Cl)c4[C@@H](O)[C@H]3C[C@@H]12,-15.3 (active)
15,CCOC(=O)N1CCN(C(=O)C2CCN(S(C)(=O)=O)CC2)CC1,-0.427 (inactive)
16,Cc1ccsc1-c1nc(CSCC(=O)NCCN2CCCC2)c(C)o1,-4.42 (active)
17,c1ccc2c(c1)OCC(CNc1ncnc3nc[nH]c13)O2 (stereo not given),-5.49 (active)
18,C=C(Br)Cn1c(CCCC)nc2ccccc21,0.344 (inactive)
19,Cc1nc2sc(C(c3ccco3)N3CCC4(CC3)OCCO4)c(O)n2n1 (stereo not given),0.231 (inactive)
20,CCOC(=O)N1CCN(C(=O)C2CC(c3ccc(F)cc3)=NO2)CC1 (stereo not given),1.56 (inactive)
21,O=C(CN1CCN(c2ccc(F)cc2)CC1)Nc1cccc(C(F)(F)F)c1,-1.83 (inactive)
22,N#CCCN1CCN(S(=O)(=O)c2ccc(S(=O)(=O)N3CCCC3)cc2)CC1,-0.0175 (inactive)
23,CC(=NC1CCN(Cc2ccccc2)CC1)c1c(O)[nH]c(=O)[nH]c1=O,-1.22 (inactive)

row,Compound,B-score
1,O=C(Nc1cccc(C(=O)N2CCCC2)c1)c1ccccc1,0.0406 (inactive)
2,CCOC(=O)c1c(C)n(C)c2ccc(OC)c(NC(=O)CN3CCC4(CC3)OCCO4)c12,-0.00466 (inactive)
3,CCOC(=O)C(CC)Sc1ncnc2c1nnn2-c1ccc(F)cc1 (stereo not given),0.284 (inactive)
4,CCN(c1ccc2c(c1)OCO2)S(=O)(=O)c1cc(Br)cc2c1N(C(=O)C1CC1)CC2,-0.598 (inactive)
5,CC(C)Oc1ccc(C2NC(=O)NC2=O)cc1 (stereo not given),-0.129 (inactive)
6,COC(=O)c1ccc(C2C3=C(Nc4nnnn42)c2ccccc2OC3)cc1 (stereo not given),-2.33 (active)
7,C=CCNC(=O)c1cc(-c2ccccc2O)on1,-0.349 (inactive)
8,Cc1ccc(OCC(O)CN2CCN(CC(O)COc3ccc(C)cc3Cl)CC2)c(Cl)c1 (stereo not given),0.987 (inactive)
9,Fc1ccc2[nH]c3c(N4CCN(Cc5ccc6c(c5)OCO6)CC4)ncnc3c2c1,-0.265 (inactive)
10,COC(=O)c1sc(NC(=O)c2ccc(OC)cc2OC)nc1C,0.124 (inactive)
11,COc1ccc(N2CCN(CCNC(=O)CCN3C(=O)COc4ccccc43)CC2)cc1,1.04 (inactive)
12,CCOC(=O)C1CCN(C(=O)Nc2ccc(Cl)cc2)CC1,-0.00301 (inactive)
13,CCn1c(=O)cc(OCC(=O)NCCCN2CCN(c3cccc(Cl)c3)CC2)c2ccccc21,-2.45 (active)
14,COc1cc(Cl)c(C)cc1NC(=O)CSc1nnc(-c2ccco2)n1CC(C)C,-3.28 (active)
15,COc1ccc(Cl)cc1NC(=O)c1oc(C)nc1C,-0.215 (inactive)
16,CCC(=O)c1ccc(OCC(O)CN2CC(C)OC(C)C2)cc1 (stereo not given),0.0196 (inactive)
17,CC(NC(=O)Nc1ccccc1)c1ccccc1 (stereo not given),0.2 (inactive)
18,O=C1CCCN1CCCNc1ncnc2c1[nH]c1ccccc12,-0.26 (inactive)
19,COc1ccccc1N1CCN(C(=O)CSc2nnc(-c3ccoc3C)o2)CC1,-1.48 (inactive)
20,COc1ccc(-n2ncc3c(N4CCCc5ccccc54)ncnc32)cc1,0.508 (inactive)
21,COc1ccc(-c2nc3n(c2Br)CCC3)cc1,0.807 (inactive)
22,CCCN1C2=C(C(=O)CCC2)C(c2ccc(O)c(Br)c2)C2=C1CCCC2=O,0.273 (inactive)
23,COc1ccc(CCNC(=O)CCn2c(=O)oc3ccccc32)cc1OC,0.0532 (inactive)

row,Compound,B-score
1,O=C(CN1CCN(C2CCCCC2)CC1)Nc1ccccc1N1CCCCC1,-0.00297 (inactive)
2,CCCCNC(=O)CSc1nnc(-c2ccco2)n1C,-0.326 (inactive)
3,Cc1ccc(S(=O)(=O)C(C#N)c2nc3ccccc3nc2N2CCCC2)cc1C (stereo not given),0.0971 (inactive)
4,CCc1ccc2oc(=O)cc(CN3CCCCC3C)c2c1 (stereo not given),-0.803 (inactive)
5,CCCCN(CCCC)C(=O)CCS(=O)(=O)c1ccc2c(c1)n(C)c(=O)c(=O)n2C,-3.55 (active)
6,COC(=O)CNC(=O)c1ccc2c(c1)S(=O)(=O)c1ccccc1C2=O,-0.0488 (inactive)
7,O=C(O)CN(Cc1ccco1)S(=O)(=O)c1ccccc1,0.346 (inactive)
8,CCn1c(SCC(=O)Nc2cc(C)ccc2C)nnc1-c1cnccn1,0.583 (inactive)
9,Cn1c(=NC(=O)c2ccco2)sc2cccc(F)c21,0.839 (inactive)
10,CCOC(=O)N1CCC(NC(=O)c2cnn3ccccc23)CC1,0.733 (inactive)
11,CC1(C)NC(=O)N(CCOc2cccc(Oc3ccccc3)c2)C1=O,-0.997 (inactive)
12,Cc1ccc(C)c2[nH]c(=O)c(CCNC(=O)CC(C)C)cc12,0.426 (inactive)
13,Cc1cc(NCc2ccco2)n2c(nc3ccccc32)c1C#N,0.838 (inactive)
14,CSc1nnc2c(n1)OC(c1ccsc1)N(C(C)=O)c1ccccc1-2 (stereo not given),-8.49 (active)
15,O=C(NCC(F)(F)F)Nc1nnc(C(F)(F)F)s1,-1.96 (active)
16,Cc1cc(C)c2[nH]c(=O)c(C(c3nnnn3Cc3ccc4c(c3)OCO4)N3CCCC3)cc2c1 (stereo not given),0.419 (inactive)
17,O=C(c1ccccc1)N1CCN(C(=O)N2CCCCC2)CC1,-0.168 (inactive)
18,COc1ccc(C(CC(=O)O)NC(=O)Cc2ccccc2)cc1 (stereo not given),-0.777 (inactive)
19,CCOc1cc(/C=N/n2cnnc2)c(Br)cc1O,0.717 (inactive)
20,Cc1ccc(S(=O)(=O)N2CCC(C(=O)N[C@@H](C)C(=O)NCc3ccccc3)CC2)cc1,0.328 (inactive)
21,CCOc1ccccc1NC(=O)c1cc(S(=O)(=O)N2CCC3(CC2)OCCO3)ccc1F,-0.759 (inactive)
22,O=C(CCCn1c(=O)[nH]c2cc(Cl)ccc2c1=O)NCCN1CCN(c2ccccc2)CC1,12.4 (active)
23,CCC1C(C#N)=C(SC)NC2=C1C(=O)CC(C)(C)C2 (stereo not given),-0.0322 (inactive)

row,Compound,B-score
1,O=C(NCCCCO)C(F)(F)C(F)(F)C(F)(F)C(=O)NCCCCO,0.234 (inactive)
2,CCOc1ccc(CN(Cc2ccco2)C(c2cccs2)c2nnnn2C(C)(C)C)cc1 (stereo not given),-0.0188 (inactive)
3,CC(C)(C)OC(=O)c1c(N)n(CCCN2CCCC2=O)c2nc3ccccc3nc12,-1.12 (inactive)
4,COc1ccc(OC)c(C(=O)c2coc3ccc(OC)cc23)c1,-1.32 (inactive)
5,O=S(=O)(c1cccc(-c2nnc(SC(F)F)n2-c2ccccc2)c1)N1CCCCC1,0.56 (inactive)
6,Cc1ccc(-n2nc3cc(Cl)c(NC(=O)c4ccco4)cc3n2)cc1,0.0365 (inactive)
7,CCN1C(=O)/C(=C2\SC(N3CCCCC3)=NC2=O)c2ccccc21,-3.91 (active)
8,C[C@H](NC(=O)OC(C)(C)C)c1nnc(SCC(=O)Nc2ccc(Br)cc2)o1,0.0617 (inactive)
9,CC(=O)NCC(=O)N(C)C(C(=O)Nc1ccc2c(c1)OCCO2)c1ccccc1 (stereo not given),0.158 (inactive)
10,COc1ccc(N2C(=O)CC(N3CCC(C(N)=O)CC3)C2=O)cc1 (stereo not given),-0.21 (inactive)
11,Cn1nnnc1SCC(=O)N1CCN(C(c2ccccc2)c2ccccc2)CC1,-2.4 (inactive)
12,CN(CCCC(=O)Nc1nccs1)S(=O)(=O)c1ccc(Cl)cc1,0.248 (inactive)
13,O=S1(=O)CC(NCc2ccccc2)C(Nc2ccc(Cl)cc2)C1 (stereo not given),-0.75 (inactive)
14,CCOC(=O)N1CCN(CC(=O)Nc2cc(C)nn2-c2nc3ccccc3s2)CC1,-2.41 (active)
15,CCC(C(=O)OCCN(CC)CC)c1ccccc1 (stereo not given),-11.7 (active)
16,CCCCCC(=O)Nc1ccc2oc(-c3ccncc3)nc2c1,0.442 (inactive)
17,CCOc1ccc(-c2nnc(-c3ccco3)o2)cc1,0.158 (inactive)
18,COc1cccc(OCCOc2cccc(/C=N/n3cnnc3)c2)c1,-2.76 (active)
19,COc1cc(C(=O)Nc2oc(-c3ccccc3)c(-c3ccccc3)c2C#N)cc(OC)c1OC,-0.934 (inactive)
20,CCOC(=O)Nc1ccc2c(c1)N(C(=O)CN1CCN3CCCC3C1)c1ccccc1CC2 (stereo not given),-4.22 (active)
21,O=C(c1cn(-c2ccccc2)nc1-c1cccnc1)N1CCCCC1,0.615 (inactive)
